# Experimental data taken from PubChem BioAssay AID1159580 (chemical genetic matrix, 2015).
# Hit rate of the full screen: of about 5,500 compounds, about 2,000 (36%) were called active. About 18% were inconclusive and are not listed. The list shows a part of the results. Unmarked numbers belong to inactive results. Cut-off read from the data, not from the text of the source: active = normalized growth mostly below about 0.91 (no sharp cut-off); inconclusive = no clear call, values can overlap the other calls; inactive = mostly above about 0.92.
# Test: chemical genetic growth profiling, strain panel (AID 1159580);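 note: tested at 20 µM; growth read once vehicle control cultures reached saturation at 30 °C; 1 = growth at the plate median or of vehicle wells; lower values mean less growth of the strain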
# Conditions: growth OD
# [1] = S. cerevisiae deletion strains, locus YAL013W, strain DEP1, active compounds read low
# [2] = S. cerevisiae deletion strains, locus YBR229C, strain ROT2, active compounds read low
# [3] = S. cerevisiae deletion strains, locus YDL101C, strain DUN1, active compounds read low
# [4] = S. cerevisiae deletion strains, locus YDL134C, strain PPH21, active compounds read low
# [5] = S. cerevisiae deletion strains, locus YDR150W, strain NUM1, active compounds read low
# [6] = S. cerevisiae deletion strains, locus YEL061C, strain CIN8, active compounds read low
# [7] = S. cerevisiae deletion strains, locus YGR078C, strain PAC10, active compounds read low
# [8] = S. cerevisiae deletion strains, locus YGR229C, strain SMI1, active compounds read low
# [9] = S. cerevisiae deletion strains, locus YHR030C, strain SLT2, active compounds read low
# [10] = S. cerevisiae deletion strains, locus YHR087W, strain rtc3, active compounds read low
# [11] = S. cerevisiae deletion strains, locus YJL187C, strain SWE1, active compounds read low
# [12] = S. cerevisiae deletion strains, locus YJR043C, strain POL32, active compounds read low
# [13] = S. cerevisiae deletion strains, locus YJR075W, strain HOC1, active compounds read low
# [14] = S. cerevisiae deletion strains, locus YLR039C, strain RIC1, active compounds read low
# [15] = S. cerevisiae deletion strains, locus YLR058C, strain SHM2 (second series), active compounds read low
# [16] = S. cerevisiae deletion strains, locus YLR085C, strain ARP6, active compounds read low
# [17] = S. cerevisiae deletion strains, locus YLR262C, strain YPT6, active compounds read low
# [18] = S. cerevisiae deletion strains, locus YML094W, strain GIM5, active compounds read low
# [19] = S. cerevisiae deletion strains, locus YMR219W, strain ESC1, active compounds read low
# [20] = S. cerevisiae deletion strains, locus YMR263W, strain SAP30, active compounds read low
# [21] = S. cerevisiae deletion strains, locus YNL153C, strain GIM3, active compounds read low
# [22] = S. cerevisiae deletion strains, locus YNL298W, strain CLA4 (second series), active compounds read low
# [23] = S. cerevisiae deletion strains, locus YNL322C, strain KRE1, active compounds read low
# [24] = S. cerevisiae deletion strains, locus YNR030W, strain Alg12, active compounds read low
# [25] = S. cerevisiae deletion strains, locus YOL006C, strain TOP1, active compounds read low
# [26] = S. cerevisiae deletion strains, locus YPL055C, strain LGE1, active compounds read low
# [27] = S. cerevisiae deletion strains, locus YPL241C, strain CIN2, active compounds read low
# [28] = S. cerevisiae deletion strains, locus YPR135W, strain CTF4, active compounds read low
# [29] = S. cerevisiae deletion strains, locus YKL190W, strain CNB1, active compounds read low
structure (smiles),measurement,setting,value
COc1ccccc1NC(=O)NCCSCc1ccccc1Cl,normalized growth,[1],0.979
same,normalized growth,[2],0.981
same,normalized growth,[3],1.03
same,normalized growth,[4],0.978
same,normalized growth,[5],0.968
same,normalized growth,[6],0.983
same,normalized growth,[7],0.993
same,normalized growth,[8],0.984
same,normalized growth,[9],0.877
same,normalized growth,[10],0.976
same,normalized growth,[11],1.01
same,normalized growth,[12],1.01
same,normalized growth,[13],1.01
same,normalized growth,[14],0.887
same,normalized growth,[15],1
same,normalized growth,[16],1.07
same,normalized growth,[17],0.931
same,normalized growth,[18],0.963
same,normalized growth,[19],0.988
same,normalized growth,[20],1.01
same,normalized growth,[21],1.01
same,normalized growth,[22],0.974
same,normalized growth,[23],0.985
same,normalized growth,[24],0.971
same,normalized growth,[25],0.954
same,normalized growth,[26],0.927
same,normalized growth,[27],1.04
same,normalized growth,[28],0.88
same,normalized growth,"S. cerevisiae strains, strain wild type, active compounds read low",0.978
CSc1nsc(SC)c1C(=O)NC(=O)Nc1ccc(F)cc1F,normalized growth,[1],1.01
same,normalized growth,[2],1.01
same,normalized growth,[3],1.04
same,normalized growth,[5],1.04
same,normalized growth,[6],1.01
same,normalized growth,[7],1.01
same,normalized growth,[8],1.02
same,normalized growth,[9],1.1
same,normalized growth,[10],1.02
same,normalized growth,[12],1.01
same,normalized growth,[13],1.01
same,normalized growth,[29],1.02
same,normalized growth,[14],1.03
same,normalized growth,[15],1
same,normalized growth,[16],1.02
same,normalized growth,[17],1
same,normalized growth,[18],1.08
same,normalized growth,[19],1
same,normalized growth,[20],0.993
same,normalized growth,[21],1.01
same,normalized growth,[22],1.04
same,normalized growth,[23],1.02
same,normalized growth,[24],1.03
same,normalized growth,[26],1.08
same,normalized growth,[27],1.07
same,normalized growth,[28],1.07
Cc1cc(C)c(CSCCNC(=O)Nc2ccc(F)cc2F)c(C)c1,normalized growth,[1],1.02
same,normalized growth,[2],1.01
same,normalized growth,"S. cerevisiae deletion strains, locus YCL061C, strain MRC1, active compounds read low",1.03
same,normalized growth,[3],1.03
same,normalized growth,[4],1.01
same,normalized growth,[5],0.942
same,normalized growth,[6],1.01
same,normalized growth,[7],1.03
same,normalized growth,[8],1.02
same,normalized growth,[9],1.08
same,normalized growth,[10],1.02
same,normalized growth,[11],1.03
same,normalized growth,[12],1.02
same,normalized growth,[13],1.03
same,normalized growth,[29],1.02
same,normalized growth,[14],1.05
same,normalized growth,[15],1.02
same,normalized growth,[16],1.28 [resistant] (active)
same,normalized growth,[17],1.03
same,normalized growth,[18],1.04
same,normalized growth,[19],1.01
same,normalized growth,[20],0.937
same,normalized growth,"S. cerevisiae deletion strains, locus YMR307W, strain GAS1, active compounds read low",1.29
same,normalized growth,[21],1.01
same,normalized growth,[22],1.03
same,normalized growth,[23],1.02
same,normalized growth,[24],1.04
same,normalized growth,[25],1.18
same,normalized growth,[26],0.908
same,normalized growth,[27],1.13
same,normalized growth,[28],1.11
